# A number with no mark means an inactive call. Calls of active or inactive are those of the source. Unless noted, no stated cut-off is given here; in the data, active means inhibition above about 28%; inactive means the rest.
# Legend:
# [1] = StAR promoter reporter inhibitors, counter-screen for LRH-1 inverse agonist project, cell-based, luminescence, high throughput (AID 651611); details: StAR promoter luciferase reporter counterscreen, at 3.6 µM, hits give high values
# [2] = molecular target: Nuclear receptor subfamily 5 group A member 2 (Homo sapiens) (UniProt O00482); test: LRH-1 (NR5A2) inverse agonists, retest, confirmation, cell-based, luminescence (AID 651613; in the data active means inhibition above about 42%;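 further: HEK293T cells co-transfected with LRH-1 and StAR promoter luciferase reporter; 0% = vehicle wells and 100% = parental cells lacking receptor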); details: cell-based LRH-1 luciferase reporter, inverse agonism; at 3.6 µM; hits give high values
# [3] = molecular target: Steroidogenic factor 1 (Homo sapiens) (UniProt Q13285); test: SF1 (NR5A1) inverse agonists, counter-screen for LRH-1 inverse agonist project, cell-based, luminescence, high throughput (AID 651614; in the data active means inhibition above about 44%;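 further: cells cotransfected with StAR promoter reporter and SF1 expression vector; 0% = vehicle on cells with receptor and 100% = vehicle on cells lacking receptor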); details: cell-based SF1 luciferase reporter, at 3.6 µM, hits give high values
# [4] = VP16 transactivation reporter inhibitors, counter-screen for LRH-1 inverse agonist project, cell-based, luminescence, high throughput (AID 651615; in the data active means inhibition above about 33%); details: Gal4-VP16 luciferase reporter cells, at 3.6 µM, hits give high values
# Sequence of Nuclear receptor subfamily 5 group A member 2 (Homo sapiens) (O00482 whole entry, looked up): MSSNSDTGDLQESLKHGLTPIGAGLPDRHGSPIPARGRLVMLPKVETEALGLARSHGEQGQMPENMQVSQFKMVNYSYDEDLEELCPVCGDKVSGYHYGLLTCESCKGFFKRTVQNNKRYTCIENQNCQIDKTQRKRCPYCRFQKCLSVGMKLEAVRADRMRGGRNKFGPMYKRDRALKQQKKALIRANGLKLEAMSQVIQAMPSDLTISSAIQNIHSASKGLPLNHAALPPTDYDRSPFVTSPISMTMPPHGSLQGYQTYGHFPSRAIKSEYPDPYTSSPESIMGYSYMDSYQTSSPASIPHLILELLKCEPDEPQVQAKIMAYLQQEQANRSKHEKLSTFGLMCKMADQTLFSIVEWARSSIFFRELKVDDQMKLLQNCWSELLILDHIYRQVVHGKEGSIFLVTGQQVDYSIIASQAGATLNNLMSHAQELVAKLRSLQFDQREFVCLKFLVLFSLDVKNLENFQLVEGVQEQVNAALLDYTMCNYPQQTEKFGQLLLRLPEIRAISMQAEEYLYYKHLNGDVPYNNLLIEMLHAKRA
# Sequence of Steroidogenic factor 1 (Homo sapiens) (Q13285 whole entry, looked up, the tested form may be a part): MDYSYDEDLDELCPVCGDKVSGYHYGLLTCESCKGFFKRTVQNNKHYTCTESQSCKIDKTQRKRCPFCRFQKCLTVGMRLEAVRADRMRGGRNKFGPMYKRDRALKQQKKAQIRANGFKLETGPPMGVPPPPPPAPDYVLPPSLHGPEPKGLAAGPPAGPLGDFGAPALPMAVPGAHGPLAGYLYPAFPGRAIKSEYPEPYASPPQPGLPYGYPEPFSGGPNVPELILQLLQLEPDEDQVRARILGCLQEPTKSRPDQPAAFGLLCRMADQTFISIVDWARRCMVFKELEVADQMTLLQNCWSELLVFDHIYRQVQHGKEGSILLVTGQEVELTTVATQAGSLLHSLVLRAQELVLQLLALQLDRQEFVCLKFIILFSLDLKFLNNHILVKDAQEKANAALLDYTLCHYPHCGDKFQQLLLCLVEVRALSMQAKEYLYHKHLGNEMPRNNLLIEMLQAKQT
Structure (SMILES),inhibition [1],inhibition [2],inhibition [3],inhibition [4]
COc1cccc2sc(N3CCN(C(=O)c4ccc([N+](=O)[O-])o4)CC3)nc12,25.2%,69.2% (active),70.4% (active),-23.4%
Cc1ccc(NC(=O)Cc2nnc(SCC(=O)Nc3ccc(N4CCOCC4)cc3)n2C)cc1,6.95%,59.7% (active),51.9% (active),12%
CCn1c(=NC(=O)CCS(=O)(=O)c2ccccc2)sc2cccc(OC)c21,6.25%,108% (active),70.3% (active),69.2% (active)
Cc1ccc(S(=O)(=O)Nc2ccc3c(c2)n(C)c(=O)n3C)cc1,40.1% (active),48.8% (active),38.3%,-96.8%
CCCC(=O)Nc1sc2c(c1C(=O)Nc1ccccn1)CCCC2,-1.01%,47.1% (active),53.8% (active),5.28%
Cc1cc(=O)oc2c(C)c(OCC(=O)NC3CC(C)(C)NC(C)(C)C3)ccc12,-1.6%,48% (active),55% (active),-11.2%
COc1ccc(C2=CC(=O)OC3(CCCCC3)O2)cc1,15.4%,63.9% (active),45.4% (active),6.01%
CCOC(=O)C1CCN(Cc2cc(Cl)c3ccccc3c2O)CC1,1.44%,10.1%,32.9%,2.83%
CC(=O)Nc1ccc(NC(=O)COC(=O)Cc2c[nH]c3ccccc23)cc1,18.8%,67.4% (active),53.8% (active),-15.3%
COc1cccc(C(=O)COc2cccc(NC(=O)c3cccc([N+](=O)[O-])c3)c2)c1,14.4%,62.4% (active),59.3% (active),2.28%
COc1ccc(NC(=O)COC(=O)Cc2c[nH]c3ccccc23)cc1Cl,18.2%,40.9%,42.5%,-6.87%
Cc1cc(-c2nnc(SCC(=O)Nc3cccc(C)c3C)n2N)n[nH]1,5.59%,53.3% (active),48.2% (active),-4.91%
Cc1sc(NC(=O)C(C)C)c(C(=O)Nc2ccccc2)c1C,13.2%,50.2% (active),45.9% (active),-9.75%
COc1ccc(NC(=O)CSc2n[nH]c(-c3ccccn3)n2)cc1,2.28%,32.4%,20.2%,2.72%
O=C(NC1CCC(CC2CCC(NC(=O)C(Cl)Cl)CC2)CC1)C(Cl)Cl (configuration not stated),6.07%,58.2% (active),62% (active),-2.2%
COc1cc(-c2cc(C(=O)NCc3ccc(S(N)(=O)=O)cc3)c3ccccc3n2)cc(OC)c1OC,27.1%,20.3%,23.5%,-26.4%
COC(=O)c1ccc([C@H](NC(=O)c2ccco2)[C@]2(C)C[C@H]2C2CCCCC2)cc1,4.8%,30.3%,21.1%,2.54%
CCC1CCCCN1C(=O)c1ccc([N+](=O)[O-])o1 (configuration not stated),0.98%,47.5% (active),46.7% (active),3.65%
NC(=S)N/N=C/c1ccc([N+](=O)[O-])cc1,6.27%,42.7% (active),39.8%,-3.22%
COc1cc(C2c3cc4c(cc3OC(NNC(N)=S)C2C)OCO4)cc(OC)c1OC (configuration not stated),49.2% (active),35.4%,44.2% (active),14%
Cc1ccc(/C=C/S(=O)(=O)NCC(=O)OCC(=O)Nc2c(F)cccc2F)cc1,26.3%,52% (active),55.4% (active),-18.4%
N#Cc1ccc(NC(=O)COc2ccc(-n3cnnn3)cc2)cc1,11.7%,38.2%,35.9%,-2.83%
O=C(C(=Cc1ccccc1)CN1CCCCC1)c1ccccc1,36.4% (active),66.8% (active),75.1% (active),82.8% (active)
Cc1ccccc1NC(=S)NCc1ccc2[nH]c3c(c2c1)CCCC3,-0.36%,17.9%,28.9%,9.36%
O=C(Nc1c(Cl)ccc2nsnc12)c1ccc([N+](=O)[O-])o1,17.1%,65.1% (active),64.9% (active),-11.9%
Nc1c2ccccc2nc2ccccc12,14.7%,106% (active),52.1% (active),90.4% (active)
CCN1C(=O)c2cccc3c(NC(=O)c4ccc(S(=O)(=O)N5CCOCC5)cc4)ccc1c23,40.3% (active),62% (active),62.7% (active),-60.9%

Structure (SMILES),inhibition [1],inhibition [2],inhibition [3],inhibition [4]
CC1(C)Cc2ccccc2-c2nnnn21,3.18%,14.1%,2.39%,-5.72%
CCCCSc1nc(SCC(=O)NCc2ccco2)c2c3c(sc2n1)COC(C)(CC)C3 (configuration not stated),4.87%,53.8% (active),44.6% (active),-1.29%
CC(=O)Nc1ccc(NC(=O)CSc2nnc(COc3ccccc3C)n2CC2CCCO2)cc1 (configuration not stated),16.5%,64.6% (active),57.3% (active),-5.23%
O=C(Nc1ccc(N2CCN(Cc3ccccc3F)CC2)cc1)c1ccc([N+](=O)[O-])o1,28.7% (active),70.6% (active),73.9% (active),32.6% (active)
CCOC(=O)c1ccc(N=Cc2cnc(N)nc2N)cc1,-7.89%,-2.86%,7.7%,3.32%
CNC(=O)c1nc(C)c(C2(C)CC(c3cccc([N+](=O)[O-])c3)=NO2)s1 (configuration not stated),8.75%,27%,35.6%,-1.29%
CCOc1ccc(NC(=O)Cn2cc(C(=O)C3CC3)c3ccccc32)cc1,5.9%,44.1% (active),37.5%,-14.7%
COc1ccc(S(=O)(=O)Nc2ccc3c(c2)n(C)c(=O)n3C)cc1F,19.6%,46.2% (active),52.1% (active),7.89%
C/C(=N\Nc1cc(C(F)(F)F)ccc1Cl)c1ccncc1,2.53%,40%,47.6% (active),3.73%
O=C(c1c(F)c(F)c(F)c(F)c1F)N1CCN(c2cccc(C(F)(F)F)c2)CC1,7.83%,49.5% (active),44% (active),11.4%
NC1=CC(=O)C(=O)c2ccccc21,29.2% (active),54.9% (active),47% (active),-6.09%
O=C(Nc1ccccc1)c1oc2ccccc2c1NC(=O)C1CC1,3.25%,52.8% (active),50.5% (active),1.67%
OC[C@@H]1CN(Cc2ccc(-c3ccccc3)cc2)C[C@H](n2cnc3c(NC4CCC4)ncnc32)O1,16.5%,53.4% (active),60.2% (active),56% (active)
COc1ccccc1NC(=O)c1ccc(NC(=O)COC(=O)C(C)C)cc1,12.5%,62.7% (active),55.7% (active),-39.4%
Cc1cc(C)c2sc(NC(=O)c3ccc([N+](=O)[O-])o3)nc2c1,-1.04%,54.4% (active),53.5% (active),-7.08%
Cc1nc2ccccc2n1/N=C/c1ccc([N+](=O)[O-])s1,20.9%,68.2% (active),71.4% (active),29.6%
CC(Nc1ncnc2sccc12)c1ccccc1 (configuration not stated),25.8%,64.5% (active),64.9% (active),57.7% (active)
COC(=O)c1ccc(COc2ccc(/C=N/NC(N)=S)cc2)o1,17.7%,55.8% (active),59% (active),15.7%
O=C(CSc1ncnc2c1cnn2Cc1ccccc1)Nc1ccc2c(c1)OCCO2,2.88%,61.3% (active),54% (active),2.68%
COc1cc(-c2cnc3c(NC=O)cc(-c4ccccc4Cl)cn23)cc(OC)c1OC,64.9% (active),45.6% (active),62.6% (active),-21.3%
Cc1cc2oc(=O)cc(-c3ccccc3)c2c(C)c1-c1ccc(C#N)cc1,4.09%,69% (active),62.7% (active),13.8%
COc1cccc(C2c3cc4c(cc3OC(N3CCOCC3)C2C)OCO4)c1O (configuration not stated),11.7%,51.8% (active),45.3% (active),21.4%
COc1ccc(CC(N)c2csc(Nc3ncccn3)n2)cc1 (configuration not stated),49.2% (active),26.2%,33.1%,15.5%
Cc1ccc2nsnc2c1NC(=O)c1ccc([N+](=O)[O-])o1,14.4%,57.8% (active),55.7% (active),-22.5%
CCN(CC)C1Oc2cc3c(cc2C(c2cccc(OC)c2O)C1C)OCO3 (configuration not stated),23.9%,53.1% (active),72% (active),15.5%
O=C(Nc1ccc2oc(-c3ccncc3)nc2c1)c1ccc([N+](=O)[O-])o1,34.1% (active),63.7% (active),66.2% (active),-13.7%

# From PubChem BioAssay
